Menin MLL FP TR = qHTS Assay for Inhibitors Targeting the Menin-MLL Interaction in MLL Related Leukemias: Competition With Texas Red Labeled MLL-derived Mutant Peptide. O00255. Menin + Texas Red MLL mutant peptide, fluorescence polarization. AID 1768, 2009. 270,000 tested, 0.23% active. Potency, µM (top dose mostly 61.6 µM), for the others: top-dose FP activity change, negative = inhibition, hits mostly inhibitors; active = well fitted inhibition curve with a large enough effect in the polarisation, with a control signal flat, not every such curve was filed as active; inconclusive = small, poorly fitted or top-dose-only effect, or effect the other way, or a change in a side signal; inactive = no such curve, though single readings can be large or run the other way; the % refers to the polarisation; note: potency is the fitted concentration of half-maximal effect; % of control where 0% means no effect
ClpP mod = qHTS Assay for Activators of ClpP; ATP-dependent Clp protease proteolytic subunit (Bacillus subtilis (strain 168)), P80244; purified B. subtilis ClpP, FRET peptide cleavage, 20 min; Potency, µM (highest dose often 57.5 µM), without a hit: at the highest dose activity change, negative = active; 340,000 tested, 1.9% active; AID 651965, 2013; active = well fitted falling curve with a large enough effect; inconclusive = small, poorly fitted or top-dose-only effect; inactive = no such curve, though single readings can be large or run the other way; note: potency is the fitted concentration of half-maximal effect; the source files actives as falling curves though it sought activators and does not explain the sign; nearly all actives have a fitted effect of over 65% in size
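Buffer: 100 mM Tris/HCl pH8, 100 mM KCl, 0.05% low protease BSA, 2.5% glycerol, 0.01% Tween-20. ClpP 10 microg/mL final; 20 min RT; delta FRET normalized to ADEP and DMSO controls.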
p53 reactivation = qHTS assay for re-activators of p53 using a Luc reporter; Potency, µM (top dose mostly 92.2 µM), for the others: top-dose activity change, positive = activation, hits mostly activators; H1299 p53-A138V BP100-luciferase reporter, luminescence, 24 h; 320,000 tested, 0.063% active; active = well fitted activation curve with a large enough effect; inconclusive = small, poorly fitted or top-dose-only effect; inactive = no such curve, though single readings can be large or run the other way; note: potency is the fitted concentration of half-maximal effect; % of control where 0% means no effect; nearly all actives have a fitted effect of over 45% in size
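H1299 (p53-null), stable ts p53-A138V + BP100-Luc; 1000 cells/well, Opti-MEM/10% FBS; cpd 4 pt, 1:5; 24 h, 37 deg C, 5% CO2; detection reagent 10 min RT; luminescence.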
Menin-MLL FL inh = qHTS Assay for Inhibitors Targeting the Menin-MLL Interaction in MLL Related Leukemias: Competition With Fluorescein Labeled MLL-derived Peptide; AID 1766, 2009; FP activity change, % at 61.4 µM; 290,000 tested, under 10 active; Fluorescence polarization, fluorescein-MLL peptide displacement from menin; active = well fitted curve in the direction sought with a large enough effect in the polarisation, not every such curve was filed as active; inconclusive = small, poorly fitted or top-dose-only effect, or effect the other way, or a change in a side signal; inactive = no such curve, though single readings can be large or run the other way; the % refers to the polarisation; note: % of control where 0% means no effect
MLL CXXC-DNA inh = qHTS Fluorescence Polarization Assay for Inhibitors of MLL CXXC domain - DNA interaction. AID 2662, 2010. MLL-CXXC / FITC-HOXA9 DNA fluorescence polarization. Potency, µM (series often up to 115 µM), inactives show top-dose activity change, negative = inhibition, actives largely listed as inhibitors. 290,000 tested, 0.037% active. Histone-lysine N-methyltransferase 2A (Homo sapiens), Q03164; active = well fitted inhibition curve with a large enough effect in the polarisation, with a control signal flat, not every such curve was filed as active; inconclusive = small, poorly fitted or top-dose-only effect, or effect the other way, or a change in a side signal; inactive = no such curve, though single readings can be large or run the other way; the % refers to the polarisation; note: potency is the fitted concentration of half-maximal effect
Target sequence (Q03164 whole entry, looked up, the tested form may be a part): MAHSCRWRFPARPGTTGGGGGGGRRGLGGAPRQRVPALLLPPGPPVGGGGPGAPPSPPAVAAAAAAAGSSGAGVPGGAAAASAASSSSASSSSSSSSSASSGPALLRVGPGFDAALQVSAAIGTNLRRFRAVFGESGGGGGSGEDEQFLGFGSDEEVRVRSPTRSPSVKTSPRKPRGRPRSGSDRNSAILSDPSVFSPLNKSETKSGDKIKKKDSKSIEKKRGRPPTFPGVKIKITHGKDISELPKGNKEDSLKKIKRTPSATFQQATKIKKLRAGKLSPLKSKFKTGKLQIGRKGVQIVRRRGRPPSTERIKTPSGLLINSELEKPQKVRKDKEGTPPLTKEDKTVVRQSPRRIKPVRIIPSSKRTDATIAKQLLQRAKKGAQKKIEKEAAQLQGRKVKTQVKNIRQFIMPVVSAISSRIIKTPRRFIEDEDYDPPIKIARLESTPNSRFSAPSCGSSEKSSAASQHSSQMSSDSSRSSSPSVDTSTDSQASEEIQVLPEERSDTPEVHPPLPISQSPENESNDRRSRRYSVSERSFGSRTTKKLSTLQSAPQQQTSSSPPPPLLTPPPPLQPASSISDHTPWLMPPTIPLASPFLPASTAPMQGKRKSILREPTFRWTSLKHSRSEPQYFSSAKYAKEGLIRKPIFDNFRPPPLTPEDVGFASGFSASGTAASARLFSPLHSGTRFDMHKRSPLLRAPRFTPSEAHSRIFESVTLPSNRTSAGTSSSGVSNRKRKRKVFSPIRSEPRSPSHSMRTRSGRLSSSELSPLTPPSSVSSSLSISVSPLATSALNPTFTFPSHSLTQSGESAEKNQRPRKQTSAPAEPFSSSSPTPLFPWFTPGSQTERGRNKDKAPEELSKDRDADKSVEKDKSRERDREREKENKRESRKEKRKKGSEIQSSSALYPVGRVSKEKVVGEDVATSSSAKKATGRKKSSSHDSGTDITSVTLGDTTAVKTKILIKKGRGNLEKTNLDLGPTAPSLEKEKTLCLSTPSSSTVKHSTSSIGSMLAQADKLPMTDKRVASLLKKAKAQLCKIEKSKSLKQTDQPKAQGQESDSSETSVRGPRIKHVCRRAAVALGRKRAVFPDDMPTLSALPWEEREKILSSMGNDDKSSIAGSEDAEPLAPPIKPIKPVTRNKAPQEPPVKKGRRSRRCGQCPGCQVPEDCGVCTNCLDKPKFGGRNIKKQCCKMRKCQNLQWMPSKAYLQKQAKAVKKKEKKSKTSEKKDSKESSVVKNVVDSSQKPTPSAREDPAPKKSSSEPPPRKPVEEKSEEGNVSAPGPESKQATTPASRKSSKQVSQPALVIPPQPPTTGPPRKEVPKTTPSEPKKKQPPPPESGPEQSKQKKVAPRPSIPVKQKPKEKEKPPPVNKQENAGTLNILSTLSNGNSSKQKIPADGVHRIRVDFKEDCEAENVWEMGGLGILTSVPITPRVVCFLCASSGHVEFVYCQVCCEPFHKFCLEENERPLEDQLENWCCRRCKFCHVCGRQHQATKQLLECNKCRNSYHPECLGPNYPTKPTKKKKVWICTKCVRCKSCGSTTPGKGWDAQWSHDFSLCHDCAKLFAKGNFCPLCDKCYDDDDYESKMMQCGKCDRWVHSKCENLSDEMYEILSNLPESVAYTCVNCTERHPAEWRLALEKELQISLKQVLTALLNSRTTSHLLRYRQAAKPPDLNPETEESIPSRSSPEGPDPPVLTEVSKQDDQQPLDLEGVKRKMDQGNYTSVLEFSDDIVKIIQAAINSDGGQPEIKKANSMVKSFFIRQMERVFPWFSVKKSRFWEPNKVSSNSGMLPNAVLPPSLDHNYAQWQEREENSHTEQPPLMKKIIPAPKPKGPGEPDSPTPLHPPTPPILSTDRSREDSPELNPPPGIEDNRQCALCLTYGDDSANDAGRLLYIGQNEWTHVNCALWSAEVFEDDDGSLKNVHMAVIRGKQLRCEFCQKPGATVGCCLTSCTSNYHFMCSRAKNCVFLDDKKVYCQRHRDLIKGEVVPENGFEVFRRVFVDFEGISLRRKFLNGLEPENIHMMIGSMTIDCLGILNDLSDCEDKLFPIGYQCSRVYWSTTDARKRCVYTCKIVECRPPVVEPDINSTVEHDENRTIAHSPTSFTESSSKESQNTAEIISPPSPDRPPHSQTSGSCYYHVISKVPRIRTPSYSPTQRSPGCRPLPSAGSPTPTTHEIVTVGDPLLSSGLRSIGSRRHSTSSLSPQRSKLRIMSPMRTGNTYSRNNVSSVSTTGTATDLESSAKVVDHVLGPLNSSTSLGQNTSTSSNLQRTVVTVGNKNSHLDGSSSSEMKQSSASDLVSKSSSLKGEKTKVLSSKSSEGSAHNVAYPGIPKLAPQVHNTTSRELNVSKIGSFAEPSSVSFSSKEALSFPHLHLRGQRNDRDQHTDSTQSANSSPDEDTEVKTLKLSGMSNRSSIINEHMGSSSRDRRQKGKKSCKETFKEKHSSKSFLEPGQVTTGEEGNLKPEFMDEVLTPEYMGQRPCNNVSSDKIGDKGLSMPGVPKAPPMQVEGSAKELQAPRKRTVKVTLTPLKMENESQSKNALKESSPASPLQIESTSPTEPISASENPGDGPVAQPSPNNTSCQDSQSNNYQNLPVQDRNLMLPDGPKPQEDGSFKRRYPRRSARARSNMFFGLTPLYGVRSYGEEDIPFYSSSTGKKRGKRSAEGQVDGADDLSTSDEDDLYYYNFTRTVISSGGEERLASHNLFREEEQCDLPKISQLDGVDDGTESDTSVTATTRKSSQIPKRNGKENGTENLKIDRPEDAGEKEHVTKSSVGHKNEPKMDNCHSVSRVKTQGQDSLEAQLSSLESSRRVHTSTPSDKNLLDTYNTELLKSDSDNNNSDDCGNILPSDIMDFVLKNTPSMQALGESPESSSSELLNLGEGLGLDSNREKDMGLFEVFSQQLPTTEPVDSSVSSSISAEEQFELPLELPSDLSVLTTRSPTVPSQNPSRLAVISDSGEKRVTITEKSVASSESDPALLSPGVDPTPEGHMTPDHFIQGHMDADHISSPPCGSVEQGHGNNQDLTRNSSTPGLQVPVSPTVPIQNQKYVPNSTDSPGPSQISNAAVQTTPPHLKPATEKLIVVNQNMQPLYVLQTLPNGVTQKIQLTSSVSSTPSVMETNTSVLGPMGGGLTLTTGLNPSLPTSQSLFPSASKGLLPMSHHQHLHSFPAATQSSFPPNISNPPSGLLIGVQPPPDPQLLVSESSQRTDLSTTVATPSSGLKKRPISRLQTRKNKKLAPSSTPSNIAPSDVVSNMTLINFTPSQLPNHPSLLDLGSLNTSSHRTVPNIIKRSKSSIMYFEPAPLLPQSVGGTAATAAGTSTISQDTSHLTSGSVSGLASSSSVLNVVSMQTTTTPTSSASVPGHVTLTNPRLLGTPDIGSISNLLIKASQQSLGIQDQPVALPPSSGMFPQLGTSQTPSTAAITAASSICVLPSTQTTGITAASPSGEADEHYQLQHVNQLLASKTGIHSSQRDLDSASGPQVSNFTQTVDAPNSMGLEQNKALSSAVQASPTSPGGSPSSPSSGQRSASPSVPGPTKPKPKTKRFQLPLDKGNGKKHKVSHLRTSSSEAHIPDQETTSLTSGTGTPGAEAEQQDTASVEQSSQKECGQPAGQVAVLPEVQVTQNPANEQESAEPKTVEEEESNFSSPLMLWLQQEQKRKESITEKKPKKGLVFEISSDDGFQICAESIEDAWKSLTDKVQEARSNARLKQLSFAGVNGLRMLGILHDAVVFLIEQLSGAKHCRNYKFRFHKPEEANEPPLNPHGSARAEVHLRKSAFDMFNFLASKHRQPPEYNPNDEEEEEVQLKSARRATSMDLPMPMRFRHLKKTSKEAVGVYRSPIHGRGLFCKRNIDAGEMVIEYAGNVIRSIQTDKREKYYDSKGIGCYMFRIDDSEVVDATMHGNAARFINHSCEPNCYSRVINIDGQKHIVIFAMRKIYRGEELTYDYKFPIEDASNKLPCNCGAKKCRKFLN
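Steps: dispense CXXC domain solution (7 uM) → pin compounds or unlabeled HOX-A9 DNA control → 5 min ambient → add FLSN-HOX-A9 solution (50 nM) → spin → 30 min ambient → fluorescence polarization. Tris pH 7.5/NaCl/DTT/BSA buffer.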
Starred values were filed as active, the others as inactive; ? = inconclusive; . = no result shown; ! = repeats disagree; [ ] = remark or other dose. This is one part of a sample in which hits are shown more often than they occur.

SMILES | Menin MLL FP TR | ClpP mod | p53 reactivation | Menin-MLL FL inh | MLL CXXC-DNA inh
CC(C)(C)c1ccc(OCC(=O)Nc2ccc(-c3nc4cccnc4o3)cc2)cc1 | 2% | 13µM* | . | -1 | -2%
COc1cccc(-c2cc(C(F)(F)F)nc(N3CCOCC3)n2)c1 | -1% | -29% | ? | -1 | 2%
COC(=O)c1cc(OC)c(OC)cc1NC(=O)Nc1ccc(OC)cc1 | -3% | 25µM* | -4% | 1 | 10%
CCOc1ccc(-c2nnc(-c3ccco3)o2)cc1OCC | -20% | 22µM* | ? | 1 | -9%
CCCn1c(CCC(=O)O)ccc1-c1ccccc1 | -6% | . | -2% | -3 | -3%
O=[N+]([O-])c1ccc(/C=C2\C=Cc3ccccc32)cc1 | . | 3% | . | . | .
CCOc1ccc(S(=O)(=O)Nc2ccccc2C(=O)NCc2ccco2)cc1 | ? | 25µM* | -13% | 1 | -7%
COc1cccc(-c2cc(C(F)(F)F)nc(-n3cc(Cl)cn3)n2)c1 | 2% | 32µM* | -2% | 5 | -5%
COc1ccc(CCC(=O)N(C)CC(=O)Nc2ccc(N3CCOCC3)cc2)cc1 | 2% | . | -4% | -3 | -4%
O=C(Nc1ccccc1Cc1ccccc1)c1oc2ccccc2c1COc1ccccc1 | 10% | 28µM* | 6% | 5 | 11%
CC(=O)Nc1ccc(NC(=O)/C=C/c2ccc3c(c2)OCO3)cc1 | -21% | . | 0% | 0 | 6%
N#CN=c1snc(-c2ccccc2)n1-c1ccc(Br)cc1 | . | 2% | . | . | .
Cc1cc(C)c(C#N)c(N2CCCC2)n1 | 2% | 3.5µM* | 1% | 3 | -3%
CCOC(=O)C1CCC(CN(Cc2c(Cl)cccc2Cl)S(=O)(=O)c2ccc(F)c(C)c2)CC1 (stereo not given) | . | -1% | . | . | .
COc1cc(NC(=O)c2ccc(NC(=O)N3CCSc4ncccc43)cc2)cc(OC)c1 | . | 32µM* | . | . | .
CCCCC(=O)Nc1c(-c2ccc(OC)c(OC)c2)c(=O)c2ccccc2n1C | 5% | -2% | -7% | 1 | 6%
CCN(CC)c1ccc(/C=N/NC(=O)c2c[nH]c3ccccc23)cc1 | ? | 32µM* | 3% | 10 | 15%
CS(=O)(=O)N1CCN(c2ccccc2NC(=O)c2cc(Br)ccc2Cl)CC1 | 17% | . | -3% | 0 | 1%
CC1(C)CC(=O)C2=C(C1)N(CCN1CCOCC1)C1=C(C(=O)CC(C)(C)C1)C2c1cccc(F)c1 | 8% | 28µM* | 2% | 3 | -1%
O=C(CSc1cccc2cccnc12)OCC(=O)c1ccc(Br)cc1 | . | 29% | 0% | 12 | 2%
O=C(NCCc1cccs1)c1ccc(Cn2c(SCc3ccc(F)cc3)nc3cccnc32)cc1 | . | 25µM* | . | . | .
O=C(NCC(c1ccco1)S(=O)(=O)c1cccs1)c1ccccc1 (stereo not given) | . | -1% | . | . | .
CCCCn1c(=NC(=O)c2cccnc2)c(C(=O)OCC)cc2c(=O)n3ccccc3nc21 | 1% | ? | 20% | 1 | 9%
Cc1cccc(S(=O)(=O)Nc2ccc(-c3cn4ccccc4n3)cc2)c1 | -8% | 28µM* | 14% | 2 | 15%
COc1ccccc1-c1coc2cc(O)ccc2c1=O | 2% | . | . | 1 | .
SMILES | Menin MLL FP TR | ClpP mod | p53 reactivation | Menin-MLL FL inh | MLL CXXC-DNA inh
CCOc1ccc(-c2cn3c(n2)sc2cc(C(=O)NCCc4ccc(OC)c(OC)c4)ccc23)cc1 | . | 35µM* | . | . | .
COc1ccc(C(c2nnnn2C2CCCC2)N2CCC(C)CC2)c(OC)c1 (stereo not given) | 3% | 18µM* | -24% | -3 | 1%
CN(C)C(=O)CSc1cccc2cccnc12 | 10% | 20µM* | -8% | 0 | -22%
Cc1ccc(CNc2oc(-c3ccc(COc4ccc(C)cc4)o3)nc2C#N)cc1 | . | 25µM* | . | . | .
O=C1NC(c2ccc(Cl)cc2)Nc2ccccc21 (stereo not given) | ? | . | 0% | 0 | -5%
CCCC(=O)NC(=S)Nc1cc(-c2nc3ncccc3o2)ccc1C | . | 9% | -2% | -2 | 8%
CCOc1ccccc1-c1nnc2n1N=C(c1cccc(OC)c1)CS2 | ? | . | . | -10 | .
N#Cc1nc(-c2ccc(COc3ccccc3)o2)oc1N1CCCCC1 | . | 32µM* | . | . | .
CCOC(=O)c1c(C)nc2c(C#N)cnn2c1C | 9% | ? | 0% | 5 | -1%
CCCCn1c(NS(=O)(=O)c2ccccc2)c(S(=O)(=O)c2ccc(C)cc2)c2nc3ccccc3nc21 | ? | 16µM* | -4% | 1 | 5%
Cc1cc(N2CCN(C(=O)c3ccco3)CC2)n2nc(-c3cccc(Cl)c3)cc2n1 | 1% | 35µM* | -2% | 0 | 0%
Cc1c(C2(c3cc(C(C)C)c(O)c(Br)c3C)OS(=O)(=O)c3ccccc32)cc(C(C)C)c(O)c1Br | . | -2% | . | . | .
COc1cc(-c2nc3ccc4ccccc4c3c3c2CCC3)cc(OC)c1OC | ? | 25µM* | -2% | 7 | 2%
COc1cnc(N(C)C)nc1Sc1ccc(Cl)cc1 | -2% | 32µM* | -2% | 3 | -6%
Cc1cc(=O)n2c(nc3ccccc32)[nH]1 | -14% | 14µM* | -1% | 3 | -6%
Cc1ccc(S(=O)(=O)c2cnc(SCC(=O)Nc3cccc(Cl)c3)nc2N)cc1C | . | -7% | . | . | .
CCOc1cc(C(=O)Nc2ccc(-c3cn4cccnc4n3)cc2)cc(OCC)c1OCC | . | 16µM* | . | . | .
C=CCOc1cccc(CNCCCN2CCOCC2)c1 | ? | 14µM* | -5% | -1 | 17%
COC(=O)c1[nH]c2cc(OC)ccc2c1NC(=O)CCN1CCN(c2ccccc2)CC1 | -4% | -14% | -9% | 5 | 0%
CCCCNC(=O)[C@@H]1CC=C[C@@H]2CCN(Cc3ccc(OC)c(OC)c3)C(=O)[C@@H]21 | . | 2% | . | . | .
COc1cc(SC)ccc1C(=O)OCC(=O)NCC(C)C | -15% | 40µM* | 0% | 0 | 4%
COc1ccc(C2=CC(c3ccc(C)cc3)n3nnnc3N2)cc1 (stereo not given) | 23% | 25µM* | 15% | ? | -1%
CSCC[C@H](NC(=O)[C@H](CC(C)C)N1CCC(NC(=O)[C@@H](NC(=O)[C@H](Cc2ccccc2)NC(=O)[C@H](CO)NC(=O)[C@H](CC(=O)O)NC(=O)[C@@H](N)CCCCN)C(C)C)C1=O)C(N)=O (stereo not given in full) | 13% | . | . | 1 | .
CC(C)Nc1nc(Cl)nc(NCCOc2ccccc2)n1 | 11% | . | 20% | 5 | -2%
O=C(CN(CCc1c[nH]c2ccccc12)S(=O)(=O)c1ccccc1)N1CCCCCC1 | . | -1% | . | . | .
COc1ccc(NC(=O)CN(C)C(=O)c2cc(-c3ccco3)nc3ccccc23)cc1 | . | -14% | -1% | . | .
Nc1nc(SCc2ccc([N+](=O)[O-])cc2)c2ncn([C@@H]3O[C@H](CO)[C@H](O)[C@H]3O)c2n1 | -3% | . | . | -8 | -2%
O=C1OCc2cccc3cccc1c23 | 0% | -4% | 2% | 0 | -2%
CC1=C(C#N)C(c2cccnc2)C2=C(CC(C)(C)CC2=O)N1 (stereo not given) | 8% | 14µM* | -2% | 0 | 3%

Bioassay records as filed in PubChem BioAssay.
